# DUSP3 inh: DUSP3 (human) phosphatase inhibition | P51452 | recombinant VHR phosphatase, pNPP absorbance | inhibition, % at 13.3 µM | 0.52% of 290,000 active; in the data active means inhibition above about 50%
# Target sequence (P51452 whole entry, looked up): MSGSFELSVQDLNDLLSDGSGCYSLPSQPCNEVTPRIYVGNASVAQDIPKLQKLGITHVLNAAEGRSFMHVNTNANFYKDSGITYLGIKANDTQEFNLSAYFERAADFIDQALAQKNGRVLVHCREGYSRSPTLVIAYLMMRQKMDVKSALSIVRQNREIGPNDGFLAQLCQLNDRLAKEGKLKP
# Mtb FBA inh: inhibits M. tuberculosis FBA enzyme; P9WQA3; purified M. tuberculosis FBA, fluorescence read-out; inhibition, % at 1 µM; 2.3% of 360,000 active; in the data active means inhibition above about 27%;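 further: 0% = vehicle and 100% = reference inhibitor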
# Target sequence (P9WQA3 whole entry, looked up): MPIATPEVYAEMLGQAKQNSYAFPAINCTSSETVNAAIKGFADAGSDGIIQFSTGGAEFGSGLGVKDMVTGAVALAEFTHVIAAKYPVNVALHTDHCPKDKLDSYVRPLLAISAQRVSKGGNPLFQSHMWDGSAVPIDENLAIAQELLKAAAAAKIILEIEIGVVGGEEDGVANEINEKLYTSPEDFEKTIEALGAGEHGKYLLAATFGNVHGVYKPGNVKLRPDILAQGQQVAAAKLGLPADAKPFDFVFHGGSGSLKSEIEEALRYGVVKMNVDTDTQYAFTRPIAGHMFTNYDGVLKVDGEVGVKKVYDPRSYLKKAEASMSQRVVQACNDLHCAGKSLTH
# Mtb betalactam: beta-lactam sensitization of Mtb H37Rv. AID 434955. inhibition, % at 25 µM. 0.27% of 330,000 active. M. tuberculosis H37Rv growth with meropenem, percent inhibition; call rule not given here;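 further: growth measured after seven days incubation then overnight dye step; 0% = bacteria only wells and 100% = bacteria with antibiotic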
# GDH-TPI inh: GDH-TPI coupled enzyme inhibition counter-screen; AID 588335; 1.2% of 360,000 active; GDH-TPI coupled enzyme counterscreen, NADH absorbance; inhibition, % at 4.8 µM; in the data active means inhibition above about 30%;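 further: 0% = DMSO wells and 100% = wells lacking the enzyme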
# Mtb hypoxia rep: reduces hypoxia-regulated biosensor signal in M. tuberculosis. M. tuberculosis hypoxia-regulated fluorescent reporter, fluorescence. AID 1159583. fluorescence inhibition, % (no concentration beside the values). 0.1% of 300,000 active; in the data active means fluorescence inhibition mostly above about 23%, no sharp cut-off; inactive means mostly below about 17%
# * marks the source's active call; other numbers are inactive results; ? = inconclusive; nt = no result shown; + = active, no number. Shown are actives, neighbours in structure and some others; about 3.6% of the full set was active somewhere.
SMILES,DUSP3 inh,Mtb FBA inh,Mtb betalactam,GDH-TPI inh,Mtb hypoxia rep
CC(C)(C)C1C=C(C(=O)N2CCOCC2)OC(OCCCCO)C1 (stereo unspecified),nt,nt,nt,nt,0.7
Cc1ccc2nc3c(cc(C(=O)NCCc4ccccc4)c(=N)n3CCN3CCOCC3)c(=O)n2c1,17.1,188.3*,8.1,3.4,-1.8
O=C(c1ccco1)N1CCN(C(=O)C2CC(c3ccc(Cl)cc3)=NO2)CC1 (stereo unspecified),58.9*,1.1,95.7,1.2,nt
Cc1ccsc1C1Nc2ccccc2-c2nc3ccccc3n21 (stereo unspecified),2.3,178.1*,2.1,11.8,16.7
N#Cc1c(N)nc2c(c1-c1ccncc1)CCCCC2,-4.4,-0.7,?,17.5,2.9
O=C(N/N=C1\CCS(=O)(=O)c2ccc(F)cc21)c1ccc([N+](=O)[O-])cc1,-15.2,-3.2,-0.2,16.9,nt
Nc1ccc(C(=O)N/N=C/c2cn(Cc3ccccc3)c3ccccc23)cc1,27.2,1.4,6.6,36.5*,nt
N#Cc1nc(-c2ccccc2Cl)oc1N1CCCCC1,-27.8,18.9,21.2,23.4,nt
CCOC(=O)C(=CNc1ccc(C(F)(F)F)cc1Cl)C(=O)OCC,20.4,1.0,?,36.0*,4.8
O=C(CCS(=O)(=O)c1cccs1)Nc1ccc(C(=O)NCc2ccccc2)cc1,53.3*,-0.3,-1.2,-0.9,-7.3
Cn1nc(C(=O)NCCN2CCOCC2)c2ccccc2c1=O,-6.0,-0.4,-3.6,0.6,-1.9
CCc1cc(=O)oc2c(CN3CCN(C)CC3)c(O)c(Cl)cc12,-8.3,+,?,44.4*,-3.5
COCC(C)NC(=O)c1cc2c(ccc3ccccc32)oc1=O (stereo unspecified),14.9,+,3.9,9.4,11.4
CC(/C=N/NC(=O)c1ccncc1)=C\c1ccccc1,9.6,-2.3,99.0,44.6*,nt
Cc1cc(/C=C2/C(=O)NN(c3ccccc3)C2=O)c(C)n1-c1ccc(O)cc1,-9.9,-2.8,9.1,15.8,-9.7
CC(=NNC(=O)Cc1ccccc1)c1ccc(Br)s1,nt,nt,nt,nt,10.2
O=C(NCc1cccnc1)c1ccccc1Br,9.6,4.8,-8.7,-0.7,9.9
CCCc1cc(=O)oc2c(C)c(OCC(=O)NCCN3CCOCC3)ccc12,0.4,15.7,3.0,15.4,8.8
COC(CNC(=O)c1ccc(-n2c(=S)[nH]c3ccccc3c2=O)cc1)OC,-2.0,7.4,5.4,1.2,17.7
COc1ccc(/C=N/NC(=O)c2ccc(NS(=O)(=O)c3cccs3)cc2)cc1,nt,0.0,-0.8,50.9*,nt
O=C(NN=Cc1ccc([N+](=O)[O-])o1)c1cccc(S(=O)(=O)N2CCOCC2)c1,nt,nt,nt,nt,-4.1
O=C(NN=Cc1ccc[nH]1)c1ccc(COc2cccc3cccnc23)cc1,nt,nt,nt,nt,-1.9
O=C(N/N=C/c1c(O)n(Cc2ccccc2)c(=O)[nH]c1=O)c1ccccc1O,14.7,9.3,2.7,34.8*,8.0
COc1ccc(OCC(O)CN2CCC(CN3C(=O)c4cccc5cccc(c45)C3=O)CC2)cc1 (stereo unspecified),nt,22.6,67.7,45.2*,8.1
CCOC(=O)C1C2COc3ccccc3C2N2C(=O)N(c3cccc(F)c3)C(=O)[C@]12C (stereo partly specified),nt,nt,nt,nt,8.4
SMILES,DUSP3 inh,Mtb FBA inh,Mtb betalactam,GDH-TPI inh,Mtb hypoxia rep
C=CCc1c(C)nc(SC)nc1Nc1ccc(C(C)=O)cc1,21.4,-2.9,98.6,48.4*,nt
CNC(=S)N1N=C(c2cccs2)CC1c1ccc(OC)cc1 (stereo unspecified),10.8,2.8,-1.0,47.9*,1.8
COCCn1c(-c2ccco2)nc2nc3ccccc3nc21,2.4,+,-4.6,36.8*,16.5
CCOC(C)=Nn1c2nc3ccccc3nc2c2c(=O)n(C3CCCC3)c(C)nc21,nt,nt,nt,nt,-6.6
Cc1ccc(NC2=C([N+](=O)[O-])CS(=O)(=O)C2)cc1,8.3,0.4,-9.4,17.1,2.0
O=S(=O)(c1ccc2c(c1)OCCO2)N1CC2CC1CN2S(=O)(=O)c1c(F)cccc1F (stereo unspecified),nt,nt,nt,nt,8.1
Oc1[nH]c2ccccc2c1C=NCC1CCCO1 (stereo unspecified),14.4,-1.6,17.0,35.1*,13.5
O=C(O)CN=C1CC(c2ccccc2)CC(=O)/C1=C(\O)CCCN1C(=O)c2ccccc2C1=O (stereo unspecified),nt,nt,nt,nt,5.6
Cc1nc2c(C(=O)NCc3ccco3)cnn2c(C)c1Cc1ccc(F)cc1Cl,-4.1,25.7,6.1,5.6,14.4
Nc1c(C(=O)Nc2ccc(S(=O)(=O)N3CCCC3)cc2)sc2nc3cc4c(cc3cc12)CCC4,51.3*,0.6,11.5,16.5,8.9
Cc1ccc(-n2[nH]c(C)c(C=NNc3ccc([N+](=O)[O-])cc3[N+](=O)[O-])c2=O)cc1C,nt,nt,nt,nt,13.8
Cc1ccc(C(=O)NCCc2nnc3ccc(SCC(=O)NCc4ccc(F)cc4)nn23)cc1,57.1*,2.6,-6.1,-7.2,-6.5
COc1cc(C=NNC(=O)COc2ccc(C)cc2)ccc1OC(=O)c1cccs1,nt,nt,nt,nt,2.1
O=C(/C=C/NNC(=O)c1ccc(Br)cc1)c1ccccc1,31.8,-2.7,59.1,6.9,nt
CC(=O)C1=C(O)C(=O)N(CCO)C1c1ccccc1 (stereo unspecified),17.3,1.0,0.3,46.8*,7.0
Cc1c(-c2c(C#N)c(N)nc3c2CCCCCC3)cnn1C,10.5,+,-14.7,14.9,nt
CC/C(=N\NC(=O)c1ccccc1Cl)c1c(O)n(C2CCCCC2)c(=O)[nH]c1=O,-10.2,-2.5,-1.0,33.6*,1.2
COc1ccc(CCNC(=O)c2cc(-c3ccncc3)nc3c(Cl)cccc23)cc1OC,52.9*,-0.6,-9.7,0.0,-4.2
CN(C)C=Nc1ncc2c3ccccc3n(CCN(C)C)c2c1C#N,12.8,7.0,8.9,32.8*,5.5
CCc1c(C)c2cc(Cl)c(O)c(CN3CCCCC3)c2oc1=O,-15.0,+,10.9,1.6,1.7
Cc1c(CCC(=O)N2CCC[C@H]2C(=O)O)c(=O)oc2c(C)c3oc4c(c3cc12)CCCC4,12.7,26.1,10.7,27.4,nt
Nc1cccc(-c2nc3ccc(N)cc3s2)c1,1.8,163.9*,37.0,22.9,8.5
COCCNC(=S)NCCCNc1nc2cc3c(cc2cc1C#N)OCO3,-22.1,180.2*,4.9,5.3,-3.9
Cc1ccnc(N/C=C(/NC(=O)c2ccccc2)C(=O)N/N=C\c2ccc(F)cc2)n1,14.3,1.6,-11.7,54.3*,nt
Cc1ccccc1S(=O)(=O)Cc1ccc(C(=O)NCCCN2CCC(C)CC2)o1,56.8*,-0.5,-5.2,-4.3,14.9
SMILES,DUSP3 inh,Mtb FBA inh,Mtb betalactam,GDH-TPI inh,Mtb hypoxia rep
O=c1c2c([nH]c3ccccc13)CCCCC2,20.6,-0.8,-6.0,6.2,-5.1
CCOc1cccc2cc(-c3csc(NC(=O)CCC(=O)NCCN4CCCCC4C)n3)c(=O)oc12 (stereo unspecified),4.0,-0.3,-2.5,34.1*,5.5
CC1CN(C(C)CO)C(=O)c2cc(NC(=O)Nc3ccc(F)cc3)ccc2OC1CN(C)Cc1ccc(Oc2ccccc2)cc1 (stereo unspecified),nt,nt,nt,nt,1.5
Cc1ccc(C)c(-c2ccc(=O)n(Cc3cccc(Br)c3)n2)c1,52.6*,0.8,54.4,3.2,14.0
COc1ccc(-c2ccc(C3C4C=CCC[C@@]4(C)C(=O)N3Cc3ccccc3)c(F)c2)cc1 (stereo partly specified),nt,nt,nt,nt,11.0
CCOC(=O)Cc1csc(NC(=O)CSc2nnc(-c3ccncc3)o2)n1,53.0*,-7.8,1.7,3.8,nt
